# Source: PubChem BioAssay (NCATS)
# Inconclusive results are not listed. Activity calls are given as the source filed them. Calls come from the whole dose curve; as a rule, active = well fitted inhibition curve with a large enough effect; inconclusive = small, poorly fitted or top-dose-only effect; inactive = flat fitted curve, though single readings scatter.
# Test system: W2
# Assay: qHTS profiling for inhibitors of Plasmodium falciparum proliferation (AID 504749); note: nearly all actives have a fitted effect of over 60% in size
# Conditions: P. falciparum in erythrocytes, SYBR Green DNA, 72 h; series mostly up to 28.7 µM
# Source text: NIH National Institute of Allergy and Infectious Diseases [NIAID] NIH Chemical Genomics Center [NCGC] MLPCN Grant: None Assay Provider: Xinzhuan Su, NIAID NCGC Assay Overview: Plasmodium falciparum is a virulent malarial parasite that kills 1-2 million people worldwide each year. Transmitted by mosquitoes, the sporozoite form of the parasite enters the blood stream to infect hepatocytes, where they become merozoites that infect red blood cells (erythrocytes). Within erythrocytes, merozoites begin a […] cycle of growth and division, after which the parasite is released to infect new red blood cells. Gametocytes, which form within erythrocytes as well, circulate in the bloodstream and are ingested by the mosquito, thereby completing the life cycle. To profile malarial isolates for differential chemical responses and to identify inhibitors of malarial growth, an assay that measures P. falciparum growth and replication within erythrocytes was employed. This assay uses a DNA binding fluorescent dye (SYBR Green) to detect parasite DNA following cell lysis. Because mature erythrocytes lack DNA, only Plasmodium-derived DNA is detected.
# NCGC Assay Protocol Summary: The SYBR Green viability assay was adapted from a method described previously (Plouffe et al., 2008). For screening 3 ul culture medium was dispensed into 1536 well black clear bottom plates (Aurora Biotechnologies) using a Multidrop Combi (Thermo Fisher Scientific Inc.), 23 nL compounds in DMSO were added by a pin tool (Kalypsys), and 5 ul of erythrocytes infected with P. falciparum (0.3% parasitemia, 2.5% hematocrit final concentration) were added. The plates were incubated at 37 C in a humidified incubator in 5% CO2 for 72 h, and 2 ul lysis buffer (20 mM Tris HCl, 10 mM EDTA, 0.16% saponin, 1.6% triton X, 10X SYBR Green I supplied as 10,000X […] by Invitrogen) was added to each well. The plates were mixed for 25 sec with gentle shaking and incubated overnight at room temperature in the dark. The following morning, fluorescence intensity at 485(14) nm excitation and 535(25) nm emission wavelengths was measured on an EnVision (Perkin Elmer) plate reader. Plate reads were normalized relative to the control inhibitor (0.29 uM artemisinin) and vehicle (DMSO) wells present on each plate and then corrected by an algorithm using vehicle-only control plates at the beginning and end of the compound plate stack.
# Potency is the fitted concentration of half-maximal effect.
row,Compound,Potency
1,CCCCCCCCCCCCCCCC[n+]1ccccc1,1.51 µM (active)
2,CN1CCCN(C(c2ccccc2)c2ccc(Cl)cc2)CC1 (configuration not stated),1.2 µM (active)
3,CCCCCCCCCCCCCC[N+](C)(C)C,4.26 µM (active)
4,Nc1c2ccccc2nc2ccccc12,8.49 µM (active)
5,Nc1ccc2cc3ccc(N)cc3nc2c1,7.57 µM (active)
6,CCCCCCCCCCCCCCCC[N+](C)(C)Cc1ccccc1,4.26 µM (active)
7,CC(NCCC(c1ccccc1)c1ccccc1)c1ccccc1 (configuration not stated),4.26 µM (active)
8,O=[N+]([O-])c1ccc(O)c2ncccc12,10.7 µM (active)
9,Nc1ncnc2nc[nH]c12,inactive
10,O=S(=O)(O)c1ccc2nc(-c3ccccc3)[nH]c2c1,inactive
11,O=C(Nc1ccc(Cl)cc1)Nc1ccc(Cl)c(Cl)c1,3.01 µM (active)
12,CN1CCC(Nc2ncc3ncnc(Nc4ccc(F)c(Cl)c4)c3n2)CC1,5.36 µM (active)
